Experiment [1] is described as follows: qHTS assay to identify small molecule inhibitors of chordoma cells - UCH-2 (AID 1259356). Note: potency is the fitted concentration of half-maximal effect.
The nature of experiment [2]: P-glycoprotein substrates identified in KB-8-5-11 adenocarcinoma cell line, qHTS therapeutic library screen (AID 1346987). Note: nearly all actives have a fitted effect of over 65% in size. Note: potency is the fitted concentration of half-maximal effect. An outline of the steps:
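KB-8-5-11, a colchicine-selected P-gp-overexpressing KB-3-1 subline, was grown without colchicine for the assay. Cells were seeded at 500 cells/well, dosed in concentration-response and incubated 72 h at 37 degree C, 5% CO2. Viability was read by CellTiter-Glo luminescence.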
(Quantitative high-throughput screening tests each substance at several concentrations.)

A short description of experiment [3]: Identifying Small Molecule Inhibitors of Pancreatic Cancer Stem Cells (A2780, Spheroid) (AID 1259357).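 Note: compound exposure lasted 48 h before the ATP luminescence read.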 Note: potency is the fitted concentration of half-maximal effect. The following applies: Potency: A2780 spheroid viability. An outline of the steps: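 Spheroids grown 14 days in stem cell media on nonadherent hydrogel before screening; cells attached 4 h, then compound exposure 48 h at 37C, 5% CO2. CellTiter-Glo luminescence normalized to DMSO (no inhibition) and no-cell wells (full inhibition).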

Experiment [4] can be described thus: Identifying Small Molecule Inhibitors of Pancreatic Cancer Stem Cells (Panc1, Spheroid) (AID 1259359).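 Note: potency is the fitted concentration of half-maximal effect; compound exposure lasted 48 h before reading.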 The procedure, abridged: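 Luminescent ATP readout (CellTiter-Glo) quantifies surviving cells after a 48 h drug incubation. Normalization uses DMSO wells as no inhibition and media-only wells as full inhibition; bortezomib served as positive control.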
Experiment [5] is described as follows: Identifying Small Molecule Inhibitors of Pancreatic Cancer Stem Cells (A278, Adherent) (AID 1259361). Note: nearly all actives have a fitted effect of over 35% in size. An outline of the steps: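 Monolayer and spheroid cultures are compared. Spheroids form over 14 days in stem cell medium on hydrogel-coated low-attachment plates, then are exposed to compound for 48 h before CellTiter-Glo luminescence.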
Experiment [6] can be described thus: Identifying Small Molecule Inhibitors of Pancreatic Cancer Stem Cells (Panc1, Adherent) (AID 1259362). Note: potency is the fitted concentration of half-maximal effect. The settings on record: Potency: viability. The procedure, abridged: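 Spheroids grown 14 days in stem cell media on hydrogel-coated nonadherent plates; 2D lines seeded directly. Compounds added after 4 h attachment, 48 h at 37C, 5% CO2; CellTiter-Glo luminescence normalized to DMSO (no inhibition) and no-cell wells (full inhibition).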

A short description of experiment [7]: P-glycoprotein substrates identified in KB-3-1 adenocarcinoma cell line, qHTS therapeutic library screen (AID 1346986). Note: nearly all actives have a fitted effect of over 60% in size. The procedure, abridged:
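KB-3-1 parental and colchicine-selected P-gp-overexpressing KB-8-5-11 cells (colchicine omitted during assay), 500 cells/well, dosed in dose-response for 72 h at 37 °C; CellTiter-Glo luminescence. Cytotoxic: curve class -1.1 to -2.4, max response >50%, AC50 < 10 uM.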

Molecules are shown by their SMILES. Where “and” joins values, the source holds several entries; their conditions need not be identical. Equal values may be shown once. Results filed as inconclusive are left out. Calls of active or inactive are those of the source. Calls come from the whole dose curve; as a rule, active = well fitted curve in the direction sought with a large enough effect; inconclusive = small, poorly fitted or top-dose-only effect, or another doubt; inactive = no such curve, though single readings can be large; an effect the other way counts as inactive or inconclusive.

As for `CCCC(=O)O[C@]1(C(=O)CCl)[C@H](C)C[C@@H]2[C@H]3CCC4=CC(=O)C=C[C@]4(C)[C@@]3(F)C(=O)C[C@@]21C`, the Potency entry in experiment [1] was “inactive”. For the same molecule, the Potency in experiment [2] is 13 µM (active).

On to `CCOc1ccc2c(c1)C(C)=CC(C)(C)N2`, for which the Potency result in experiment [1] and in experiment [2] was “inactive” throughout.

For `NC(=O)Nc1cc(-c2ccc(CN3CCOCC3)c(F)c2)sc1C(=O)N[C@H]1CCCNC1`, the Potency in experiment [3] was 20.9 µM (active); in experiment [4] it was 9.35 µM (active); in experiment [6], 0.833 µM (active). For the same molecule, the IC50 (viability decrease) in experiment [5] is 0.526 µM (active).

Take `CNC1CCN(C(Cc2cccc(-c3ccncc3)c2)C(=O)c2sc3c(F)ccc(F)c3c2Cl)CC1` (configuration not stated): the Potency result in experiment [3] is “inactive”.

In the case of `CCCCCCCCCCCCCC[n+]1ccc(C)cc1`, in experiment [1], the Potency was 25.9 µM (active). Also, the Potency result in experiment [2] was “inactive”.

With `O=S(=O)(O)O`, the Potency entry in experiment [1] and in experiment [2] was “inactive” in each case.

On to `O=C(O)CCC(=O)C(=O)O`, for which the Potency result in experiment [1] and in experiment [2] was “inactive” throughout.

Consider `CC1=C(/C=C/C(C)=C/C=C/C(C)=C/C=C/C=C(C)/C=C/C=C(C)/C=C/C2=C(C)CCCC2(C)C)C(C)(C)CCC1`, for which the Potency entry in experiment [1] and in experiment [2] was “inactive” throughout.

Regarding `CCc1ccc2c(c1)N(CC(C)CN(C)C)c1ccccc1S2` (configuration not stated), in experiment [1], the Potency result is “inactive”. In addition, in experiment [2], the Potency is 25.9 µM (active).

Turning to `IC(I)I`, the Potency entry in experiment [1] and in experiment [2] was “inactive” each time.

For the molecule `CCCC(=O)O[C@]1(C(=O)COC(C)=O)CC[C@H]2[C@@H]3C[C@H](F)C4=CC(=O)C=C[C@]4(C)[C@@]3(F)[C@@H](O)C[C@@]21C`, the Potency entry in experiment [1] and in experiment [2] was “inactive” in each case.

In the case of `O=C(O)C[C@H](O)C[C@H](O)/C=C/c1c(C2CC2)nc2ccccc2c1-c1ccc(F)cc1`, the Potency entry in experiment [1] was “inactive”. Moreover, the Potency in experiment [2] is 8.2 µM (active) and 5.17 µM (active).

Take `CCN(c1cc(C#CCN2CCOCC2)cc(C(=O)NCc2c(C)cc(C)[nH]c2=O)c1C)C1CCC(N(C)CCOC)CC1` (configuration not stated): the Potency result in experiment [7] and in experiment [2] was “inactive” throughout.

Consider `CN1C(=O)c2ccccc2-n2c(nc3ccccc3c2=O)/C1=C/c1ccccc1`, for which the Potency entry in experiment [7] and in experiment [2] was “inactive” in each case.

Take `CO/N=C(/C(=O)N[C@@H]1C(=O)N2C(C(=O)O)=C(CSC(=O)c3ccco3)CS[C@H]12)c1csc(N)n1`: the Potency entry in experiment [7] and in experiment [2] was “inactive” in each case.

With `CC(=O)OC(CSC1CCC(=O)OC(C)CCC(=O)C1)C(=O)O` (configuration not stated), the Potency entry in experiment [7] and in experiment [2] was “inactive” throughout.

Turning to `CC(C(=O)O)C1CCC2(C)C3C(=O)C=C4C(CCC(=O)C4(C)C)C3(C)CCC12C` (configuration not stated), the Potency entry in experiment [7] and in experiment [2] was “inactive” each time.

Turning to `CCC[C@@H]1C[C@@H](C(=O)N[C@@H]([C@H]2O[C@H](SC)[C@H](O)[C@@H](O)[C@@H]2O)[C@@H](C)O)N(C)C1`, the Potency entry in experiment [7] and in experiment [2] was “inactive” each time.

As for `CCOc1nc2cccc(C(=O)OCc3oc(=O)oc3C)c2n1Cc1ccc(-c2ccccc2-c2noc(O)n2)cc1`, the Potency result in experiment [7] and in experiment [2] was “inactive” in each case.

For `C[C@H]1[C@H](C)CC[C@]2(C(=O)O)CC[C@]3(C)C(=CC[C@@H]4[C@@]5(C)C[C@@H](O)[C@H](O)[C@@](C)(CO)[C@@H]5CC[C@]43C)[C@H]12`, the Potency result in experiment [7] and in experiment [2] was “inactive” in each case.

Take `c1ccc(Nc2nc3c(s2)CCCc2[nH]ncc2-3)nc1`: the Potency entry in experiment [7] and in experiment [2] was “inactive” in each case.

`O=C(OCc1cccc(O)c1O[C@@H]1O[C@H](CO)[C@@H](O)[C@H](O)[C@H]1O)C1(O)C(=O)C2C=CC1C1C=CC(=O)C(O)(C(=O)OCc3cccc(O)c3O[C@@H]3O[C@H](CO)[C@@H](O)[C@H](O)[C@H]3O)C21` (some centres not stated): the outcome in experiment [7] and in experiment [2] was “inactive [at 9.29 µM]” each time.

As to `COc1cc(C2Oc3c(O)cc(CCCO)cc3C2CO)ccc1O[C@H]1O[C@H](C)[C@@H](O)[C@H](O)[C@@H]1O` (some centres not stated), the Potency entry in experiment [7] and in experiment [2] was “inactive” in each case.

As for `CO[C@@H]1CC[C@H](OC[C@]2(COC(=O)c3ccc(C)[nH]3)[C@H](OC(C)=O)CC[C@@]3(C)[C@@H]4CC=C(C)[C@@H](C5=C(O)C(=O)OC5O)[C@]4(C)CC[C@@H]32)O[C@H]1C` (some centres not stated), the Potency result in experiment [7] and in experiment [2] was “inactive” throughout.

For the molecule `COc1cc(C(O)C(CO)Oc2ccc(CCCO[C@@H]3O[C@@H](C)[C@H](O)[C@@H](O)[C@H]3O)cc2OC)ccc1O` (some centres not stated), the Potency entry in experiment [7] and in experiment [2] was “inactive” each time.

Take `CC1=CCC2C(C)(CO)CCCC2(C)C1CC12OC1C(O)C(CO)=CC2O` (configuration not stated): the Potency entry in experiment [7] and in experiment [2] was “inactive” each time.

Regarding `C[C@@H]1CC[C@H]2C(C)(C)[C@H](O)[C@H](O)C[C@]2(C)[C@@]12Cc1c(O)cc3c(c1O2)CNC3=O`, the Potency result in experiment [7] and in experiment [2] was “inactive” throughout.

Take `CC(C)CC(=O)n1cc(C(N)=O)c(=O)cc1C(O)c1ccccc1` (configuration not stated): the Potency entry in experiment [7] and in experiment [2] was “inactive” in each case.

The record behind these values is PubChem BioAssay (NCATS).
